According to PubChem BioAssay (NCI):
This is part of a sample that, as a whole, favours compounds with a hit. Of some 83,000 tested, about 20% had one in any assay.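 How to read the values: 0–100, growth inhibition (40 = 60% inhibited); 0, no net growth; -100 to 0, cell death (-40 = 40% of starting cells died; -100 = all dead).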 Values without a mark were called inactive. Activity calls are given as the source filed them. How the source made its calls: active means growth percent below 10; inactive means the rest.

The compounds below were run on U251 CNS (assay: NCI-60 one-dose screen, 48 h (100 = growth as untreated, 0 = no growth, -100 = all killed)). Conditions: 10 µM unless noted.

SMILES	growth
COc1ccc(C=Nc2c(C(=O)Nc3cccc(Cl)c3C)sc3nc(C)c(C(=O)/C=C/c4ccc(OC)cc4)cc23)cc1	23.6%
CCOC(=O)CNC1=C(Cl)C(=O)N(Cc2ccc(Cl)cc2)C1=O	100%
COc1ccc(/C=C(\C(=O)NCc2cccnc2)S(=O)(=O)c2ccccc2)cc1OC	32.2%
COc1cc2c(c(OC)c1OC)CCC(c1cccc(C(=O)Nc3ccc(Br)cc3)c1)O2 (stereo not given)	75.5%
Nc1cc(-c2ccc(Cl)cc2)nn1-c1nnc(/C=C/c2ccco2)c(=O)[nH]1	50.6%
N#C/C(=C\c1ccc(-c2cccc(Cl)c2)o1)C(=O)Nc1ncc(Cc2ccc(Cl)cc2)s1	16.9%
CCOC(=O)c1c(C)nc2c(c1N)C(=O)C(=O)N2Cc1ccc(OC)cc1	38.1%
c1csc(-c2cn3nc(-c4c[nH]c5ccccc45)sc3n2)c1	23.7%
FC(F)(F)c1[nH]ncc1-c1nc2ccc3[nH]ncc3c2c2c1CCCC2	5.69% (active)
COc1cc(-c2nccc3[nH]c(-c4cccc5[nH]ccc45)nc23)cc(OC)c1OC	13.6%
COc1ccc2[nH]cc(-c3nonc3-c3c[nH]c4ccc(Br)cc34)c2c1	42.2%
CC(=O)c1c(Nc2cccc(F)c2)[nH]c2c(Cl)cc(Cl)c(Cl)c2c1=O	3.22% (active)
CCOC(=O)NC(=S)n1oc(=O)c2ccccc21	98.6%
O=S(Nc1ccccc1)c1ccc(Cl)cc1 (stereo not given)	95.1%
Nc1c(Br)cc2c(c1Br)Cc1cc([N+](=O)[O-])ccc1-2	95.5%
CCCN(CCSSCCNc1nc(N(C)O)nc(N(C)O)n1)c1nc(N(C)O)nc(N(C)O)n1	32.8%
COC(=O)c1sccc1-c1cc(O)c(C(=O)Nc2ccccc2)s1	101%
N#Cc1c(-c2ccc(Cl)cc2)nc(NN=Cc2ccc[nH]2)nc1N1CCOCC1	56.4%
Clc1ccc(-c2nc(C(Cl)Cl)nc3cc(-c4ccccc4)nn23)cc1	7% (active)
C/C(=N\Nc1ccccc1)c1ccc(NC2=CC(=O)c3ccccc3C2=O)cc1	45.8%

SMILES	growth
COc1ccc(/C=C(/C(=O)N2CCNCC2)c2cc(OC)c(OC)c(OC)c2)cc1O	19.6%
CCN(CC)CCCC(Cc1ccccc1)Nc1c2ccc(Cl)cc2nc2ccc(OC)cc12 (stereo not given)	9.64% (active)
Fc1ccc2[nH]cc(-c3nc(-c4c[nH]c5c(Cl)nccc45)cs3)c2c1	13.8%
Fc1ccc(/C=C/[C@@H]2C[C@@H](F)CCO2)cc1	111%
Cc1ccccc1N1CCN(C(=S)c2ccccc2)CC1	93.4%
N#Cc1ccc(/C=C/c2cn(-c3ccccc3)nc2-c2cccc([N+](=O)[O-])c2)cc1	46.7%
Cc1[nH]c(C(=O)Nc2ccccc2OC2CCN(CCN3CCOCC3)CC2)c(Cl)c1Cl	93.3%
COc1ccc(C(O)c2cc3c(N)c(C(=O)Nc4cccc5ccccc45)sc3nc2C)cc1 (stereo not given)	20.1%
Cc1ccc(C(=O)c2ccc(CC(=O)N/N=C/c3cccc(O)c3O)n2C)cc1	26%
CCC(C)(C)c1ccc(Nc2ccc(Nc3ccc(C(C)(C)CC)cc3)cc2)cc1	90.7%
O=C(Nc1ccc(Nc2ccncc2)cc1)c1ccc(Nc2ccnc3ccc([N+](=O)[O-])cc23)cc1	95.5%
CCCCNC(=O)c1ccc2c(c1)nc(-c1ccccc1)n2C1CCCCC1	99%
Cc1ccc(NC(=O)c2cc3ccccc3cc2O)c(C)c1	97.5%
CCOC(=O)C(CCN(C)C)c1ccccc1 (stereo not given)	103%
CC(O)Cc1c[nH]c(=O)[nH]c1=O (stereo not given)	95.9%
COCCn1cc(-c2nc(-c3c[nH]c4ncccc34)cs2)c2ccccc21	72%
CC1SC(c2ccccc2O)N(NC(=O)CCC(=O)c2nc3ncccc3[nH]2)C1=O (stereo not given)	97.3%
COC12C=C/C(=C(/C(=O)OCCSc3ccnn3C)C(=O)CCCCCCCCC3(OC)C=C/C(=C(/C(=O)OCCSc4ccnn4C)C(=O)CCCCCCCC1)O3)O2	-3.32% (active)
COC1C(O)CC(OC2CC(OC3CC(O[C@@H]4C(=O)c5c(cc6cc(OC7CC(OC8CC(O)C(O)C(C)O8)C(O)C(C)O7)c(C)c(O)c6c5O)CC4[C@H](OC)[C@@H](O)C(C)=O)OC(C)C3O)OC(C)C2O)OC1C (stereo not given in full)	7.11% (active)
CNC(=O)c1cc(Oc2ccc3c(c2)sc2nc(-c4ccc(NC(=O)[C@@H](NC(=O)OC)C(C)C)cc4)cn23)ccn1	81.6%
